# Screening data as filed in PubChem BioAssay.
# FBA Mtb inh: Mtb fructose-bisphosphate aldolase inhibition; purified M. tuberculosis FBA, fluorescence read-out; inhibition, % at 1 µM; 2.3% of 360,000 active;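 also: 0% = vehicle and 100% = reference inhibitor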
# Target sequence (P9WQA3 whole entry, looked up): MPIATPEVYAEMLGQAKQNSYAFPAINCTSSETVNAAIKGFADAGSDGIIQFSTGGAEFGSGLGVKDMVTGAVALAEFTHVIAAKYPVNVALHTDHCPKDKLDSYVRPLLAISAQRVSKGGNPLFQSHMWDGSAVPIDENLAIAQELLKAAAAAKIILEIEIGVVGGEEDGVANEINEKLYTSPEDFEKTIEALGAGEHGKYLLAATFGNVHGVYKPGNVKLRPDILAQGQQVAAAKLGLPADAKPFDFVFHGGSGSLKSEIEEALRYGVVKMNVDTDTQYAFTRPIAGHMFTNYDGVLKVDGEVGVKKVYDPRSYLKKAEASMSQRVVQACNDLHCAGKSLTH
# FadD28 binding: M. tuberculosis FadD28 bisubstrate binding inhibition. 0.22% of 360,000 active. FadD28 bisubstrate probe binding, fluorescence polarization. inhibition, % at 12.5 µM; in the data active = inhibition above about 8.5%, passing the limit was not always enough
# GDH-TPI counter-1: GDH-TPI coupled enzyme inhibition counter-screen; AID 588335; 1.2% of 360,000 active; inhibition, % at 4.8 µM; GDH-TPI coupled enzyme counterscreen, NADH absorbance; in the data active = inhibition above about 30%;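 also: 0% = DMSO wells and 100% = wells lacking the enzyme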
# 3CLpro inhibitor: SARS-CoV 3CLpro protease inhibition | 0.14% of 290,000 active | inhibition, % at 6 µM | P0C6X7 | recombinant SARS-CoV 3CLpro, quenched FRET peptide cleavage; in the data active = inhibition above about 12%
# Mtb BioA inh: blocks M. tuberculosis BioA enzyme activity; purified M. tuberculosis BioA enzyme, plate reader; inhibition, % at 9.99 µM; 0.096% of 360,000 active; AID 602481; in the data active = inhibition above about 40%
# Mtb FBA inh conf: confirmation of M. tuberculosis fructose-bisphosphate aldolase inhibitors; shares compounds with FBA Mtb inh; purified M. tuberculosis FBA, fluorescence read-out; inhibition, % at 1 µM; 78% of 5,600 active; AID 651616;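 also: 0% = vehicle wells and 100% = reference inhibitor wells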
# GDH-TPI counter-2: counter-screen for M. tuberculosis FBA inhibitors: GDH-TPI coupled enzyme inhibition | shares compounds with FBA Mtb inh | GDH-TPI coupled enzyme counterscreen, fluorescence | inhibition, % at 1 µM | 81% of 5,600 active | AID 652141; in the data active = inhibition above about 10%
# Active calls of the source: *; x = no result shown; + = active, no number. The list is not random: actives were taken first. Their share in the collection is about 3.1%. Rule as the data show it, unless noted: active = inhibition above about 27%; inactive = the rest.
SMILES,FBA Mtb inh,FadD28 binding,GDH-TPI counter-1,3CLpro inhibitor,Mtb BioA inh,Mtb FBA inh conf,GDH-TPI counter-2
CC(C)NC(=O)NC(=O)CSc1nnc(COc2ccccc2F)n1C(C)C1CC2CCC1C2 (stereo not given),2,-2,-2,0,-1,x,x
CCOc1ccc(-c2nnc(-c3ccco3)o2)cc1OCC,74*,1,8,3,0,130*,119*
Cc1ccc(CNC(=O)CC(C)S(=O)(=O)c2ccc3c(c2)NC(=O)CO3)cc1 (stereo not given),-1,-4,-8,-2,-3,x,x
COc1ccc(/C=C2\NC(=O)C(C=NCc3ccccc3)=C2O)cc1,1,2,14,10,x,x,x
C/C=C/c1cnc2c(c1)C(=O)N([C@@H](C)CO)C[C@H](C)[C@H](CN(C)Cc1ccccc1)O2,x,x,x,x,1,x,x
COc1cc(CC(=O)OCC(=O)NCc2cccs2)cc(OC)c1OC,2,0,4,x,-1,x,x
COc1cccc(COc2ccc3ccc(=O)oc3c2)c1,9,-3,10,-4,0,x,x
CCCN(CCC)CCCNC(=O)c1cn(CCOC)c(=O)c2c1c1ccccc1n2C,32*,-2,20,-7,-1,118*,90*
Cc1ccc2nc(-c3ccc(NC(=O)CSc4nc(N)cc(=O)[nH]4)cc3)sc2c1,37*,-6,24,2,-1,73*,42*
COc1ccc(OCCSCc2nnc(NC(=O)Nc3ccc(Cl)cc3)s2)cc1,29*,-3,-1,1,x,10,-5
COc1ccc(NC(=O)NNC(=O)c2ccc3ccccc3c2O)cc1OC,36*,-4,9,-4,0,x,+
CO[C@@H]1CN(C)C(=O)c2cc(NC(=O)c3ccc(F)cc3)ccc2OC[C@H](C)N(C(=O)c2ccc(F)cc2)C[C@@H]1C,x,x,x,x,1,x,x
O=c1cc(CN2CC=C(c3ccccc3)CC2)c2c(ccc3ccccc32)o1,94*,-3,13,3,x,114*,100*
Cc1ccc(-c2cc(C(=O)OC3CCOC3=O)c3ccccc3n2)c(C)c1 (stereo not given),-4,-12,-1,6,0,x,x
Cc1ccc(C(=O)Nn2c(N)c(S(=O)(=O)c3ccc(C)cc3)c3nc4ccccc4nc32)cc1,65*,1,35*,-1,-3,76*,52*
CC(C)CCNC(=O)c1cnn2c(C(F)(F)F)cc(-c3ccco3)nc12,8,0,22,3,x,x,x
O=C1c2ccccc2NC(c2ccc(O)cc2)N1Cc1ccco1 (stereo not given),24,-4,17,3,2,x,x
CCN1CCN(C(=O)Nc2cccc3ccccc23)CC1,44*,-3,1,-2,1,71*,72*
C=CCNc1nc(-c2ccc([N+](=O)[O-])cc2)cs1,3,0,16,2,x,x,x
CCNC(=O)C[C@H]1C=C[C@H](NS(=O)(=O)c2ccc(F)cc2)[C@H](CO)O1,x,x,x,x,-1,x,x
C=C(C)CNC(=S)N/N=C(\C)c1ccc(Cl)s1,-1,-3,30,4,-1,x,x
COc1cc2c(cc1OC)CN(Cc1ccc(F)cc1)CC2,43*,0,1,-2,0,64*,45*
CCOc1ccc(-c2c(C(=O)N/N=C/c3sccc3C)nnn2-c2nonc2N)cc1,-1,-9,24,4,1,x,x
CC1CC(C)CN(C(=O)c2cc3c(=O)n4ccccc4nc3s2)C1 (stereo not given),53*,x,8,0,0,+,+
CN(C)c1ccc(/C=N\NC(=O)CC#N)cc1,30*,-2,35*,-2,x,12,3
SMILES,FBA Mtb inh,FadD28 binding,GDH-TPI counter-1,3CLpro inhibitor,Mtb BioA inh,Mtb FBA inh conf,GDH-TPI counter-2
O=C(CCN1C(=O)C2C3C=CC(C3)C2C1=O)NC1CCCCC1 (stereo not given),8,-2,10,-4,-2,x,x
O=S1(=O)CC/C(=N/Nc2ccc(C(F)(F)F)cn2)c2cc(F)ccc21,0,0,14,-3,x,x,x
COC(=O)C1=C(c2ccc(-c3ccccc3)c(F)c2)C[C@@H]2CC[C@H]1N2C(=O)NCCNC(C)=O,43*,-3,3,x,0,45*,38*
CN(C)C(=O)[C@@]1(Cc2ccccc2)COC(c2ccc(OCCCO)cc2)=N1,x,x,x,x,1,x,x
CCOCCCn1c(N)c(C(=O)Nc2sc3c(c2C(=O)OC)CCCC3)c2nc3ccccc3nc21,46*,-2,22,-3,2,188*,153*
CCS(=O)(=O)Nc1ccc(C2=NN(S(=O)(=O)CC)C(c3cccs3)C2)cc1 (stereo not given),49*,-2,15,-2,3,147*,130*
COc1ccc(-c2ccc(CCC(=O)O)n2CC2CCCO2)cc1 (stereo not given),33*,0,11,-1,x,+,144*
CO[C@@H]1CC[C@H]2CCN(C)C(=O)[C@H](C)N(C)C(=O)c3cc(C#N)ccc3OC[C@H]1O2,x,x,x,x,23,x,x
O=C([O-])c1ccc(-[n+]2c(-c3ccccc3)cc(-c3ccccc3)cc2-c2ccccc2)cc1,7,1,21,x,1,x,x
CCCC(=O)Nc1c(-c2ccc(OC)cc2)c(=O)c2ccccc2n1C,28*,-1,23,6,0,0,-3
CCCCn1c(NC(=O)c2ccc(Br)o2)c(S(=O)(=O)c2ccccc2)c2nc3ccccc3nc21,59*,2,21,0,1,6,-4
